This is part of a sample that, as a whole, favours compounds with a hit. Of some 83,000 tested, about 20% had one in any assay.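 Cells were grown in 96-well plates and exposed to the test compound at a single concentration for 48 hours; results are reported as percent growth, with values below 10 considered active.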 Values without a mark were called inactive. Active and inactive are the calls of the source.

The test system of one experiment is SR leukemia. Kind of experiment: NCI-60 one-dose screen, 48 h (100 = growth as untreated, 0 = no growth, -100 = all killed). The conditions noted are these: 10 µM unless noted.
Turning to `CCCCCCCCCCCCOB(OCCCCCCCCCCCC)OCCCCCCCCCCCC`, the growth is 89.8%.

Consider `CNC(C)=O`, for which the growth is 88.2%.

Turning to `COc1cc2nc(N3CCC[C@@H](NC4=CC(=O)c5ccccc5C4=O)C3)nc(N)c2cc1OC`, the growth is -11.3% (active).

As for `COC(=O)[C@H]1[C@H](OC)[C@@H](OC(=O)/C=C/c2ccncc2)CC2CN3CCc4c([nH]c5cc(OC)ccc45)[C@@H]3C[C@@H]21` (some centres undefined), the growth was 78.3%.

Consider `Clc1nc(-c2cccnc2)nc2sc3c(c12)CCCCCC3`, for which the growth was 87.6%.

In the case of `O=c1oc2cc(OS(=O)(=O)c3ccc(F)cc3)ccc2c2c1CCCCC2`, the growth was 53.7%.

In the case of `CC(=O)C1CCC(C)=CC1=O` (centres undefined), the growth is 101%.

Another experiment deals with RPMI-8226 leukemia. Described as above. Conditions: 10 µM unless noted.
Turning to `Cc1cc(C)c(S(=O)(=O)N2CCN(c3cc4c(cc3F)c(=O)c(C(=O)O)cn4C3CC3)CC2)c(C)c1`, the growth was 22.4%.

Turning to `CCn1cc(C(=O)O)c(=O)c2cc(F)c(N3CCN(S(=O)(=O)c4ccc(OC)c(OC)c4)CC3)cc21`, the growth is 99.3%.

Take `Cc1ccc(S(=O)(=O)OCC(=O)Nc2ccc(C(=O)O)c(O)c2)cc1`: the growth is 92%.

Consider `O=S(=O)(c1ccccc1)n1ccc(-c2ccc3c(c2)CCO3)n1`, for which the growth was 62.4%.

For `Clc1ccc(-c2nc(-c3ccco3)cn3ccnc23)cc1`, the growth is 52.9%.

For `CCn1cc(C(=O)O)c(=O)c2cc(F)c(N3CCN(S(=O)(=O)c4cccc5ccccc45)CC3)cc21`, the growth was 6.47% (active).

For `O=P([O-])(O)OP(=O)([O-])O.[NH-][C@H]1CCCC[C@@H]1[NH-].[OH-].[OH-].[Pt+4]`, the growth was 97.8%.
